Bioassay records from PubChem.
In the library only some 2% were active in any assay of this set; here they are far more common.
PGE2 EP2 inh: blocks the human prostaglandin E2 receptor EP2. P43116. C6 glioma cells expressing human EP2, cAMP TR-FRET; cells stimulated with saturating PGE2. inhibition, % at 25 µM. 260,000 compounds, 0.52% hits. AID 1422;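 active means percent inhibition above 40 after rounding to a whole number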;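 further: rat C6 glioma host cells with rolipram phosphodiesterase inhibitor present; the protocol text gives 20 µM as final concentration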
CHT allo act: allosterically activates the human high affinity choline transporter; Q9GZV3; CHT-expressing cells, membrane potential dye, choline EC20; active compounds read high; LV-AA mutant CHT in HEK293 cells; B-score at 10 µM; 310,000 compounds, 0.49% hits;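 active means initial fluorescence not abnormally high and integrated response B-score, plate-corrected, over 3 SD above library mean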
Target sequence (Q9GZV3 whole entry, looked up): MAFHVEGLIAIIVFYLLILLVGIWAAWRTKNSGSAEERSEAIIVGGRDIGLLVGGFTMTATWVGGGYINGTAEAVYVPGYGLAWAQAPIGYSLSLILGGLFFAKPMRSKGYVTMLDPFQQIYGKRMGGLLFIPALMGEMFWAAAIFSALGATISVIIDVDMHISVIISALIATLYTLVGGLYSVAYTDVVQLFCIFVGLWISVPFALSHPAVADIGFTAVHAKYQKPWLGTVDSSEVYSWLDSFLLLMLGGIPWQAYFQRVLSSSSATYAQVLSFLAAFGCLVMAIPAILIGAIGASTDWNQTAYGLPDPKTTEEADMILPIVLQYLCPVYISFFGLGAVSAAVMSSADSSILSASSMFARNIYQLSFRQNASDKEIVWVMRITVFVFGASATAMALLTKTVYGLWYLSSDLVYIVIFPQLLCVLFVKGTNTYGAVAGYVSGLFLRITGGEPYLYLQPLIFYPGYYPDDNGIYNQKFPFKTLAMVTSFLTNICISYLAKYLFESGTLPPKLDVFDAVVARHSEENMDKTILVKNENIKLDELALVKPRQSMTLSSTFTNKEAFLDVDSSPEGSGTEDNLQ
EP2 modulator: EP2 receptor (human) modulation; P43116; EP2-expressing cells, cAMP HTRF FRET, PGE2 co-stimulation; induction, % at 25 µM; 260,000 compounds, 0.83% hits;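 active means compounds whose cAMP rise, as percent of the full-agonist control response, exceeds 60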;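 further: rat C6 glioma line stably carrying human EP2 under a CMV promoter; the protocol text gives 20 µM as final concentration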
CHT block: inhibitors of human choline transporter CHT; CHT-expressing cells, membrane potential dye, choline response; active compounds read low; B-score at 10 µM; 310,000 compounds, 0.86% hits;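 active means B-score over 3 SD under the library average, and starting fluorescence ratio not unusually high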;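 further: choline stimulus applied at its EC90 after an EC20 pre-addition; B-score computed on integrated fluorescence ratio after choline addition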
CHT act confirm: confirmation of human choline transporter (CHT) activators. shares compounds with CHT allo act. CHT-expressing cells, membrane potential dye fluorescence (FDSS); % of choline EC20–EC90 response window; HEK293 expressing CHT LV-AA mutant; choline added at its EC20. activation, % at 10 µM. 2,500 compounds, 91% hits. AID 504833;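 active means primary screen active, with duplicate mean activation above negative control mean plus 3 SD, cut at about 11% in these data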
HEK293 MP dye: CHT activator counter-screen hit in parental HEK293 cells; ratio readout change at 10 µM, hits read low; membrane potential dye fluorescence (FDSS); measured after EC20 choline addition; 2,500 compounds, 62% hits; shares compounds with CHT allo act;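 active means duplicate-averaged ratio beyond 3 SD from buffer wells, up or down, though filed actives are nearly all decreases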
Numbers stand for hits; – = inactive; · = not tested or not shown; ! = not active in a repeat.

SMILES	PGE2 EP2 inh	CHT allo act	EP2 modulator	CHT block	CHT act confirm	HEK293 MP dye
COc1ccc(C(CCNCc2ccc(OC(C)C)cc2)c2ccccc2OC)cc1 (stereo unspecified)	·	6.75	·	–	13.8	–
COCCn1c(-c2ccc(Br)cc2)csc1=Nc1cccnc1	–	–	–	–	·	·
COc1ccc(C(=O)Nc2ccncc2)cc1OC	–	8.17	–	–	38.7	-50.2
CCc1cc(CNC(=O)c2ccc(OC3CCN(CCc4ccccc4)CC3)cc2)on1	·	6.45	·	–	–	-25.3
O=C(CSc1nnc(Cc2cccs2)n1C1CCCCC1)N1CCCc2ccccc21	–	6.4	–	–	31	–
Cc1cc(=O)n2[nH]c(C)c(-c3ccccc3)c2n1	·	–	–	–	·	·
CN1CCN(c2ccc(Cl)cc2NC(=O)C2COc3ccccc3O2)CC1 (stereo unspecified)	–	–	–	–	–	–
O=C(NC1CCN(Cc2ccccc2)CC1)c1cc(-c2ccccn2)nc2ccccc12	–	7.77	–	–	47.8	-58.6
CC[n+]1c(C)sc2cc(OC)ccc21	–	–	–	–	29	-62
O=C(Nc1ncccn1)c1cc([N+](=O)[O-])cc([N+](=O)[O-])c1	–	–	–	–	·	·
COc1cc2nc(N3CCN(c4cc(C)ccc4C)CC3)nc(N)c2cc1OC	·	–	·	–	·	·
CCCCOC(=O)C1=C(N)N2C(=O)C(C)SC2=C(C(=O)OCC)C1c1ccc(O)c(OC)c1 (stereo unspecified)	–	–	–	–	·	·
CCc1nnc(NC(=O)CCC(=O)N2CC3(C)CC2CC(C)(C)C3)s1 (stereo unspecified)	–	·	–	·	·	·
CC1CCN(CCOc2ccccc2-c2ccccc2)CC1	–	–	–	–	·	·
CC(C)(C)NC(=O)CSc1nnc2c3ccccc3nc(C(C)(C)C)n12	–	·	–	·	·	·
Cc1nn(-c2ccccc2)c(N)c1Sc1ccc([N+](=O)[O-])cc1	–	6.9	–	–	36	–
CN1CCN(CCCn2cnc3c(=O)oc4ccccc4c32)CC1	–	9.41	–	–	66.2	-67
COc1cc(/C=C\c2nc(O)c([N+](=O)[O-])c(=O)[nH]2)ccc1C	–	·	–	·	·	·
COc1ccc(/C=C/C(=O)NC(=S)Nc2ccc(S(=O)(=O)Nc3nc(C)cc(C)n3)cc2)cc1	–	·	–	·	·	·
Cc1nc2sc3c(c2c2nn(CC(=O)NCc4ccco4)c(=O)n12)CCC(C)C3 (stereo unspecified)	·	·	–	·	·	·
O=C(NC1CC2CCC(C1)N2Cc1ccco1)c1ccccc1 (stereo unspecified)	–	7.7	–	–	–	–
O=C(NC1CCCCCCC1)c1cc(-c2ccccn2)nc2ccccc12	–	6.76	–	–	10.3	–
COc1cc(C(c2cn[nH]c2C)c2c(C)[nH][nH]c2=O)ccc1OC(=O)c1ccc(C)cc1 (stereo unspecified)	–	·	–	·	·	·
CN(Cc1ccc(F)cc1)C(=O)C(c1ccccc1)c1ccccc1	·	–	·	–	37	–
CCOC(=O)C1(CCOc2ccccc2)CCN(Cc2cc(OC)ccc2OC)CC1	·	–	·	–	30	–
SMILES	PGE2 EP2 inh	CHT allo act	EP2 modulator	CHT block	CHT act confirm	HEK293 MP dye
O=C(Nc1cnn(C23CC4CC(CC(C4)C2)C3)c1)C1CC(c2c(F)cccc2Cl)=NO1 (stereo unspecified)	–	·	–	·	·	·
CC(C)(C)OC(=O)NCCCCCc1nnc(SCc2cccc(F)c2)o1	–	8.31	–	–	–	–
Cc1cc(N2CCN(C(=O)Nc3ccccc3C#N)CC2)c2ccccc2n1	·	–	·	–	56.4	-81.9
CCOC(=O)CNc1c(-c2ccc(O)cc2)nc2ccccn12	–	–	–	–	55.7	-43.9
CCOC(=O)C1(CC2CC2)CCN(Cc2cn[nH]c2-c2cccc(F)c2)CC1	–	–	–	–	22.4	–
C#CCOCCOCCOCCNc1nc(N2CCN(C(=O)CCCCCCCCCCNC(=O)[C@H](CCCCN)n3cc(C)nn3)CC2)nc(N2CCN(C(=O)CCCCCCCCCCNC(=O)[C@@H]([C@H](C)O)n3cc(C)nn3)CC2)n1	·	–	·	–	–	-40
FC(F)Sc1ccc(-n2cc(-c3ccccc3)[n+]3c2CCC3)cc1	–	–	–	–	21.2	-39.8
Cn1c(SCC(=O)Nc2ccccc2Br)nnc1-c1ccco1	–	·	–	·	·	·
CCN(CC)Cc1cc(Nc2ccnc3cc(Cl)ccc23)ccc1O	·	7.5!	·	–	48	-52
